Unmarked numbers belong to inactive results. How the calls were made is not given here.
Test system: MBM
Experiment: selectivity across cysteine-reactive proteome – gel-based competitive ABPP, fluorescence, MBM, Neuro-2A, selectivity assay for PME-1 inhibitor project, late-stage follow-up (AID 602468)
Details: MBM or Neuro-2A, in vitro, at 10 µM, stronger effect = lower value

Which number of anti-targets inhibited does the source give for `CC[C@@]1(c2ccc(C)cc2)C(=O)N(C(=O)OC(C)C)N1C(=O)OC(C)C` here?
The number of anti-targets inhibited was 0.

From PubChem BioAssay AID602468 (The Scripps Research Institute Molecular Screening Center, 2012)
